IDH1 R132H inh: human IDH1 R132H inhibition. Potency, µM (series often up to 76.6 µM), for the others: at the highest dose activity change, negative = inhibition, usual class: inhibitors. AID 602179. actives 0.093% (n = 390,000). IDH1-R132H enzyme, NADPH consumption, diaphorase/resazurin fluorescence; note: potency is the fitted concentration of half-maximal effect; % is set by controls: 0 for no effect and ±100 for the full control effect; nearly all actives have a fitted effect of over 65% in size
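IDH1-R132H (0.5 ug/mL) preincubated 30 min with compound, then NADPH (0.016 mM) and alpha-KG (2 mM) added; 80 min at RT, pH 7.5. Remaining NADPH coupled via diaphorase/resazurin to fluorescence (540/590 nm); concentration-response curves normalized to no-enzyme control.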
LDHA inh: blocks human lactate dehydrogenase A. P00338. actives 0.15% (n = 480,000). purified LDHA, NADH/diaphorase-resazurin fluorescence; stronger effect = lower value. activity change, % (values are at about 110 or 230 µM); in the data active = activity change below about -30%; inconclusive = mostly about -25% to -30%;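 note: plate controls were DMSO wells for no effect and wells without enzyme for full effect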
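Human LDH5 (2 nM) was incubated with 0.06 mM NADH and 0.2 mM pyruvate for 5 min at room temperature in Tris pH 7.4. Remaining NADH was coupled through diaphorase/resazurin, and resorufin fluorescence was read at 0 and 20 min.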
GLP1R ag: activates the human GLP-1 receptor; P43220; HEK293 GLP-1R CRE-luciferase, luminescence, 4-6 h; cells express a hypersensitive GLP-1R form; Potency, µM (series often up to 45.6 µM), for inactives: at the highest dose activation, hits mostly activators; actives 0.007% (n = 380,000); note: potency is the fitted concentration of half-maximal effect; % of control where 0% means no effect
Target sequence (P43220 whole entry, looked up): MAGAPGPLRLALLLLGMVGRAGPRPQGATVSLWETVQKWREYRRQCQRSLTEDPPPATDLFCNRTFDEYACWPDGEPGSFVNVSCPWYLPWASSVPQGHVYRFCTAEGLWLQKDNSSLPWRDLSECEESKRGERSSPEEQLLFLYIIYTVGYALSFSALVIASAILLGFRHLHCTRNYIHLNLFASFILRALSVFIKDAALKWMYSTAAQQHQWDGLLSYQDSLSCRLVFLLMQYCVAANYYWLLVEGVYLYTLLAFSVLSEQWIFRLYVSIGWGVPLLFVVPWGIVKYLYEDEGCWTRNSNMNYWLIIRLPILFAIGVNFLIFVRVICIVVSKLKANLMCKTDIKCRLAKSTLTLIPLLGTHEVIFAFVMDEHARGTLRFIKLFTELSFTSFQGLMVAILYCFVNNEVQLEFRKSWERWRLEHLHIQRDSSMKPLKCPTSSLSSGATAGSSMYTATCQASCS
PTHR1 ag: agonists of human PTHR1 parathyroid hormone receptor; HEK293 GP2 PTHR1 cells, GloSensor cAMP luminescence, 1 h; Q03431; actives 0.075% (n = 410,000); Potency, µM (titrated, usually from 115 µM), for the others: top-dose activation, hits mostly activators; note: potency is the fitted concentration of half-maximal effect; nearly all actives have a fitted effect of over 55% in size
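HEK-293-derived GP2 cells expressing PTHR1 and a GloSensor cAMP reporter, 3,000/well, plated overnight, given luciferin plus IBMX (each 0.5 mM as added) for 1 h at 37 °C, then compound for 1 h at 37 °C. Luminescence was read after 15 min at room temperature.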
GLP1R cytotox: cytotoxicity in counter-screen for GLP-1R inverse agonists | HEK293 cAMP-luciferase reporter cells, luminescence, 24 h | Potency, µM (highest dose often 38.3 µM), for the others: at the highest dose activity change, negative = inhibition, hits mostly inhibitors | actives 0.13% (n = 410,000) | AID 624418;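 note: loss of luciferase light is scored as toxicity; potency is the fitted concentration of half-maximal effect; % is set by controls: 0 for no effect and ±100 for the full control effect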
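Luminescence readout: signal drop marks cytotoxicity. Plated cells grew 12 h at 37 °C, 5% CO2, received 23 nL compound for 24 h, then got luciferase reagent, read after 12 min at RT.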
GLP1R inv ag: inverse agonists of human GLP-1 receptor; HEK293 GLP-1R CRE-luciferase, luminescence, 24 h; GLP-1R form is constitutively active; Potency, µM (titrated, usually from 38.3 µM), for the others: at the highest dose activity change, negative = inhibition, hits mostly inhibitors; actives 1.6% (n = 410,000); AID 624417; note: potency is the fitted concentration of half-maximal effect; % is set by controls: 0 for no effect and ±100 for the full control effect; nearly all actives have a fitted effect of over 55% in size
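Assay principle: reduced luminescence from a cAMP-responsive reporter in HEK293 cells co-expressing a constitutively active GLP-1R. Conditions: 24 hr compound incubation, 37 deg C, 5% CO2.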
Starred values were filed as active, the others as inactive; i = inactive; ? = inconclusive; / = not tested or not shown; [ ] = another dose, or the depositor's remark. Only some compounds are listed: those with a hit (about 1.7% of all), similar ones and a draw of the others. Unless noted, calls come from the whole dose curve; as a rule, active = well fitted curve in the direction sought with a large enough effect; inconclusive = small, poorly fitted or top-dose-only effect, or another doubt; inactive = no such curve, though single readings can be large; an effect the other way counts as inactive or inconclusive.

SMILES | IDH1 R132H inh | LDHA inh | GLP1R ag | PTHR1 ag | GLP1R cytotox | GLP1R inv ag
CSc1nn(Cc2cccc(F)c2)c(N(C(C)=O)C(C)=O)c1S(=O)(=O)c1ccccc1 | 0.0% | -31.6* | -3.5% | i | -10.7% | ?
Clc1ccc2c(c1)C(N1CCNCC1)Cc1ccccc1S2 (stereo unspecified) | 15.4% | -1.4 | -16.2% | -4.2%[57.5 µM] | -9.9% | 8.91µM*
Cn1c(=N)n(CC(=O)c2ccccc2)c2ccccc21 | -0.8% | -11.1 | -1.5% | -24.2% | -17.7% | 11.2µM*
C=CCOC(=O)Cn1cnc2c1c(=O)n(C)c(=O)n2C | / | 5.3 | / | / | / | /
Cc1nc2ccc(NC(=O)c3ccc(Cl)c(S(=O)(=O)N(C)c4ccccc4)c3)cc2s1 | -5.6% | -6.2 | 7.3% | -37.9% | -1.0% | 1.78µM*
O=c1c(Cl)c(N2CCN(Cc3nnc(-c4ccc(Cl)cc4)o3)CC2)cnn1-c1ccccc1 | / | -3.7 | / | / | / | /
CN(C)CCOCCOc1ccccc1-c1ccccc1 | 2.3% | -46.9* | -13.7% | i | 3.2% | -0.6%
CCOCc1cc(CN2CCN(c3ccccc3OC)CC2)c(O)c2ncccc12 | / | 10.3 | / | i | -23.8% | 5.01µM*
O=C(c1ccc(N2CCCC2)c([N+](=O)[O-])c1)N1CCN(S(=O)(=O)c2ccc(Cl)cc2)CC1 | -1.0% | -1.4 | -10.4% | i | -9.9% | 10µM*
COCCNC(=O)c1cccc2c(=O)c(C)c(-c3ccccc3)oc12 | / | 2.3 | / | / | / | /
COCCCn1c(SCC(=O)OC2CCCCC2)nnc1-c1cccs1 | -5.4% | 4.6 | 0.5% | 0.282µM* | 6.9% | -8.2%
O=C(O)C(=O)N1CCOCC1 | / | 8.6 | / | / | / | /
COc1cc(F)ccc1-c1cc(C(=O)NCc2cccc(Cl)c2)[nH]n1 | / | -8.8 | 11.1% | i | -2.7% | ?
CCn1c(C)cc2c(c1=O)C(c1ccc(Br)cc1)C(C#N)=C(N)O2 (stereo unspecified) | / | -0.7 | / | / | / | /
CN(CC(=O)Nc1ccc(Cl)cc1)CC(=O)Nc1sc2c(c1C(N)=O)CCC2 | -2.6% | -2.4 | 1.8% | -0.9% | -52.6% | 3.98µM*
C=CCNC(=O)/C=C/c1ccc(OC)cc1 | / | 4.2 | / | / | / | /
CCCCCCSc1ccc([C@H]2N[C@@](CC(C)C)(C(=O)OC)[C@H]3C(=O)N(CC)C(=O)[C@@H]23)cc1 | 8.2% | -6.2 | 9.3% | i | -16.0% | -6.8%
CCCC(C)NC(=O)CSc1nnc(Nc2ccc(CC)cc2)s1 (stereo unspecified) | / | -6.3 | / | / | / | /
COc1ccc(NC(=O)N(C)[C@H]2C[C@H]3c4[nH]c5ccc(-c6ccc7c(c6)OCO7)cc5c4CCN3C[C@H]2[C@H](C)O)cc1 | 4.2% | -0.4 | -6.0% | 9.0% | ? | ?
CCn1ncc(Br)c1C(=O)Nc1cccc(F)c1 | 6.2% | -2.2 | -3.5% | i | 4.8% | 4.8%
CCC(C(=O)OCC(=O)N1C(C)CCCC1C)c1ccccc1 (stereo unspecified) | -1.0% | -4.1 | 12.3% | i | 2.6% | 8.91µM*
O=C(Nc1ccc(OC(F)F)cc1)Nc1cccc(C(F)(F)F)c1 | 4.0% | -0.3 | -4.7% | -26.9% | ? | 4.47µM*
CC(NCCCOc1cccc2ccccc12)c1ccccc1 (stereo unspecified) | -0.8% | -2.9 | -1.2% | -9.3% | ? | 8.91µM*
O=C(CNc1ccc(C(F)(F)F)cc1)Nc1cccc(S(=O)(=O)N2CCCC2)c1 | -2.8% | 0.5 | 8.3% | -59.7% | -10.6% | ?
O=C(CCC(=O)N1CCN(c2ccccc2)CC1)N1CCOCC1 | / | -4.7 | / | / | / | /
CCc1cc(Br)ccc1NC(=O)Nc1cccc(C(C)=O)c1 | / | 5.2 | / | / | / | /
COc1ccc(C2=NN(c3nc(C(=O)O)cs3)C(O)(C(F)(F)F)C2)c(OC)c1 (stereo unspecified) | -6.1% | -63.5* | 8.5% | -50.7% | -8.3% | 44.1%
CCOC(=O)N1CCN(C(=O)CSc2cc(C)nc3c(-c4ccccc4OC)c(C)nn23)CC1 | 1.6% | 4.6 | 5.6% | -6.2%[57.5 µM] | ? | 12.6µM*

Screening results as filed in PubChem BioAssay.
